# According to article PMC7862700, “An all-to-all approach to the identification of sequence-specific readers for epigenetic DNA modifications on cytosine”:
# What was measured:
# Assay in all cases: DAPPL (digital affinity profiling via proximity ligation, sequencing); 10 mM Tris-HCl pH 7.5, 50 mM NaCl, 1 mM DTT, 4% glycerol, room temperature, 30 min; GST-TFs on glutathione beads, 16-mer random dsDNA library, 0.1% formaldehyde crosslink after washing; high values mean tight binding
# Conditions in all cases: protein: recombinant; tags: N-terminal GST; dsDNA, one strand shown
# FLI1 = biological target: T1, FLI1 (Homo sapiens, UniProt Q01543 1-452)
# T1 sequence: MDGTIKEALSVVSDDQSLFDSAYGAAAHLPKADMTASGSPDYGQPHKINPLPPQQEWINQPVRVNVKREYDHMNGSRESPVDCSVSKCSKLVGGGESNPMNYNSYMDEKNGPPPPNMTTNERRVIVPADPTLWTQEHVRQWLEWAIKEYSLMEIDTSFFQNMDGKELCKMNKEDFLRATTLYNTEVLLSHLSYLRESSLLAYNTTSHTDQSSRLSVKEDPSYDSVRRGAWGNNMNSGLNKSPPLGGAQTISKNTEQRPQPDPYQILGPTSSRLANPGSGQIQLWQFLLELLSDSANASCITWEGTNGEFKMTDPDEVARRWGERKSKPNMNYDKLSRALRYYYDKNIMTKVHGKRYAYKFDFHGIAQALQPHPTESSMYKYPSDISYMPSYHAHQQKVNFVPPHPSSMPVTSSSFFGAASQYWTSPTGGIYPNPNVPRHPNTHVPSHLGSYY
# In short: (§1)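 Pools were built from human transcription factors expressed in yeast as GST fusions, captured on glutathione beads and DNA-barcoded, along with a tag-only sample. Incubation with 200 nmole of a 16-mer random double-stranded DNA library lasted 30 min at room temperature in Tris/NaCl/DTT/glycerol buffer, and was followed by washing, 0.1% formaldehyde crosslinking, proximity ligation, PCR amplification and Illumina NextSeq500 sequencing. Binding signal is the quotient of each hexamer's read frequency for a factor and its frequency for the tag-only sample.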
# ELK1 = biological target: T2, ELK1 (Homo sapiens, UniProt P19419 1-428)
# T2 sequence: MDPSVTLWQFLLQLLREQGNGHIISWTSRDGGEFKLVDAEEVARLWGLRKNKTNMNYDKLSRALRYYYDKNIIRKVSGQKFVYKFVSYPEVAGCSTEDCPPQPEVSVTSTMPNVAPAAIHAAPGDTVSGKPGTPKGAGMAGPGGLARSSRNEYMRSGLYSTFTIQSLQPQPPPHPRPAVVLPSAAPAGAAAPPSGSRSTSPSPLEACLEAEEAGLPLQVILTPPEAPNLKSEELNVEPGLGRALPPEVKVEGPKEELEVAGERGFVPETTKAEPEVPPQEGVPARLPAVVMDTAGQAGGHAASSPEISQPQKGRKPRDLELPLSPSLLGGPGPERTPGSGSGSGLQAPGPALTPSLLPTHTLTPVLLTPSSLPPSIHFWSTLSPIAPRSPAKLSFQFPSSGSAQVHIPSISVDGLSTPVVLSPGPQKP
# In short: as §1
# GABPA = biological target: T3, GABPA (Homo sapiens, UniProt Q06546 1-454)
# T3 sequence: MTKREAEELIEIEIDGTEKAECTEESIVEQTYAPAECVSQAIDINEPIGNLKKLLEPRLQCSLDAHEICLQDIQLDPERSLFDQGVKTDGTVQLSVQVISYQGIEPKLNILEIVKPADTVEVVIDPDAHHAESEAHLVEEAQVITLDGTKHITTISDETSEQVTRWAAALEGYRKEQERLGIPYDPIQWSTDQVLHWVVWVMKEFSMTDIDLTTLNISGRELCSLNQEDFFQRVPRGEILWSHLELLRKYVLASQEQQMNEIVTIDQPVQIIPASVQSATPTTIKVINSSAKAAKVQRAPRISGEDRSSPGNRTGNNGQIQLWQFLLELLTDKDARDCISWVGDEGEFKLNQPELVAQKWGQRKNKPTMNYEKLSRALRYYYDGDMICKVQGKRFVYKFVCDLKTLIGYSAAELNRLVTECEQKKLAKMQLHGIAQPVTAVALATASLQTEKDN
# In short: as §1
# ERG = biological target: T4, ERG (Homo sapiens, UniProt P11308 1-479)
# T4 sequence: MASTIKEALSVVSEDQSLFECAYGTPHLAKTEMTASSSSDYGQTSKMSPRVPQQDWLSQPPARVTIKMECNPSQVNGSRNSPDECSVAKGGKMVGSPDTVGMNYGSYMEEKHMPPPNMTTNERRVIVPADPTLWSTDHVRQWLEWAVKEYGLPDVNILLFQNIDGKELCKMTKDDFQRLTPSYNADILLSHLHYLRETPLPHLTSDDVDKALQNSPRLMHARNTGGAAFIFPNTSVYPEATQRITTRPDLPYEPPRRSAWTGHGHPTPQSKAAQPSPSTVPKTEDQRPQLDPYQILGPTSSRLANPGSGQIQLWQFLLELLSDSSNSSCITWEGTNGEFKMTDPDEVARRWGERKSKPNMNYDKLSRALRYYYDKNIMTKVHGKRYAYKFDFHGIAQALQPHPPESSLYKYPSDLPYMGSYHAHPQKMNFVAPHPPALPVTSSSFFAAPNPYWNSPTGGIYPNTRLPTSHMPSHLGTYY
# In short: as §1
# ELF1 = ELF1 (Homo sapiens, UniProt P32519 1-619)
# ELF1, sequence (P32519 whole entry): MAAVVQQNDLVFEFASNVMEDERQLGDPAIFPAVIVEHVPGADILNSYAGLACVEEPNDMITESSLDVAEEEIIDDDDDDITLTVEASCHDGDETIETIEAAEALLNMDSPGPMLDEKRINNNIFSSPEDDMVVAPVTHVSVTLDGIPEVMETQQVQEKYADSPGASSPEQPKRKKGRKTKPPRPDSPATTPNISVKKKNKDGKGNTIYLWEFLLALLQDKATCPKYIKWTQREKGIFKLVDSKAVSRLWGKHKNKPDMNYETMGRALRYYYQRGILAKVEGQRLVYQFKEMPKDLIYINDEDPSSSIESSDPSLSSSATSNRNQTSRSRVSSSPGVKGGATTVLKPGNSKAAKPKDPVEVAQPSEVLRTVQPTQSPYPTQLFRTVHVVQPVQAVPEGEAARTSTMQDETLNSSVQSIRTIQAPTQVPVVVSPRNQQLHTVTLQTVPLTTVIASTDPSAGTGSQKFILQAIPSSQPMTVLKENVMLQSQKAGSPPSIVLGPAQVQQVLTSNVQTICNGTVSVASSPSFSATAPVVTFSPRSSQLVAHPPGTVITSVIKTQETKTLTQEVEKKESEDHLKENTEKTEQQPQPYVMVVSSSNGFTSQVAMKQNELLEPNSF
# In short: as §1
# EHF = biological target: T5, EHF (Homo sapiens, UniProt Q9NZC4 1-300)
# T5 sequence: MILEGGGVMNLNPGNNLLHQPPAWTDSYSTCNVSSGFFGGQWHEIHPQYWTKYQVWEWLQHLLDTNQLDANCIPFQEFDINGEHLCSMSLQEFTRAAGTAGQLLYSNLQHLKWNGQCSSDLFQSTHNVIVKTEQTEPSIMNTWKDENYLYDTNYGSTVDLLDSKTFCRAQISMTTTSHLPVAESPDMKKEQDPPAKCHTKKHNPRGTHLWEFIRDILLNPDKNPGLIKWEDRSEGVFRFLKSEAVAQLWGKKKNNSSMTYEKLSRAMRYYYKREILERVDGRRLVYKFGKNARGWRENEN
# In short: as §1
# SPI1 = SPI1 (Homo sapiens, UniProt P17947 1-270)
# In short: as §1
# SPIB = SPIB (Homo sapiens, UniProt Q01892 1-262)
# SPIB, sequence (Q01892 whole entry): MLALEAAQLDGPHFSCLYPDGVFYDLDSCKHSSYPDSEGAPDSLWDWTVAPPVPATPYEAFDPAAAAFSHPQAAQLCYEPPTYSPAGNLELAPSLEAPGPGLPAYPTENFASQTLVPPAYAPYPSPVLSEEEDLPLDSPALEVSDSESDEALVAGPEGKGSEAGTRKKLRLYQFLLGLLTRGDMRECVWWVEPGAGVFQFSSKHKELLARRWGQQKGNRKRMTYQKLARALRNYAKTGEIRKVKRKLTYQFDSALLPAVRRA
# In short: as §1
# ELK3 = biological target: T6, ELK3 (Homo sapiens, UniProt P41970 1-407)
# T6 sequence: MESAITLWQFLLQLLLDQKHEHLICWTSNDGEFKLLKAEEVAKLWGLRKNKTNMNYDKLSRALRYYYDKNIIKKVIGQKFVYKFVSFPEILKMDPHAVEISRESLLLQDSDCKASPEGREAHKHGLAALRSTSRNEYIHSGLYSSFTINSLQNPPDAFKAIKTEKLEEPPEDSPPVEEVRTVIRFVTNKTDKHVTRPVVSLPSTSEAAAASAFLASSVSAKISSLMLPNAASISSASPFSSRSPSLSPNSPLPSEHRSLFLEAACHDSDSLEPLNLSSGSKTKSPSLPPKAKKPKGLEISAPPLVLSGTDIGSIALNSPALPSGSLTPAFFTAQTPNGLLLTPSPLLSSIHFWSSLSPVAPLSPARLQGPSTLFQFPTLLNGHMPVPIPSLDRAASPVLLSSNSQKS
# In short: as §1
# ETV5 = ETV5 (Homo sapiens, UniProt P41161 1-510)
# ETV5, sequence (P41161 whole entry): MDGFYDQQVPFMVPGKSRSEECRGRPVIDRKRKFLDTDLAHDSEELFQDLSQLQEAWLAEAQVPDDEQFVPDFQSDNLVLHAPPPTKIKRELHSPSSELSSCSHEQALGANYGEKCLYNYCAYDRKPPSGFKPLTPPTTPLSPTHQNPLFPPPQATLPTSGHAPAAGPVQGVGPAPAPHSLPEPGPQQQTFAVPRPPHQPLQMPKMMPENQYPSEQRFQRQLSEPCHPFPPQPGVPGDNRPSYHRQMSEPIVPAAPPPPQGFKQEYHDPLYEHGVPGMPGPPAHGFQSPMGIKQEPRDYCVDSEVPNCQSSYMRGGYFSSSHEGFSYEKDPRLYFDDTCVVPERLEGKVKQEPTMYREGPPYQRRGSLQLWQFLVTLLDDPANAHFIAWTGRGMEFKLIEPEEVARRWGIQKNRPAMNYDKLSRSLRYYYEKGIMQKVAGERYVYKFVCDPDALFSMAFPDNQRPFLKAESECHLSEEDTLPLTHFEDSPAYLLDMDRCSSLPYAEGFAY
# In short: as §1
sequence,measurement,setting,value
ACCGCA,binding signal,FLI1,"1.17 fold enrichment (6-mer frequency, TF over GST control)"
same,binding signal,ELK1,"1.14 fold enrichment (6-mer frequency, TF over GST control)"
same,binding signal,GABPA,"1.16 fold enrichment (6-mer frequency, TF over GST control)"
same,binding signal,ERG,"1.11 fold enrichment (6-mer frequency, TF over GST control)"
same,binding signal,ELF1,"1.15 fold enrichment (6-mer frequency, TF over GST control)"
same,binding signal,EHF,"1.23 fold enrichment (6-mer frequency, TF over GST control)"
same,binding signal,SPI1,"1.2 fold enrichment (6-mer frequency, TF over GST control)"
same,binding signal,SPIB,"1.16 fold enrichment (6-mer frequency, TF over GST control)"
same,binding signal,ELK3,"1.19 fold enrichment (6-mer frequency, TF over GST control)"
same,binding signal,ETV5,"1.13 fold enrichment (6-mer frequency, TF over GST control)"
